Among the test systems are DU-145 prostate; K-562 leukemia; MALME-3M melanoma; MDA-MB-231 breast; RXF 393 renal; SF-268 CNS; SF-295 CNS; SF-539 CNS; UACC-257 melanoma; M14 melanoma.
What all share (test): NCI-60 one-dose screen, 48 h (100 = growth as untreated, 0 = no growth, -100 = all killed)
Holding throughout (conditions): 10 µM unless noted

The panel holds about 83,000 compounds, 20% with a hit somewhere; the sample as a whole holds those more often.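 Testing used 96-well plates and a 48-hour single-concentration exposure. Example: -40 means 40% of the starting cells died.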 Values without a mark were called inactive. The source made the active and inactive calls. Rule for the calls: active = growth percent below 10; inactive = the rest.

With `COC(=O)c1cc(C(=O)C(F)(F)F)n2c3ccccc3c3ccccc3c12`, the growth in the assay with DU-145 prostate was 96%; in the assay on K-562 leukemia it was 82.6%; in the assay on MALME-3M melanoma, 104%; with MDA-MB-231 breast it was 42.4%; in the assay with RXF 393 renal it was 69.2%; in the assay on SF-268 CNS, 83.4%. Moreover, the growth in the assay with SF-295 CNS was 37.2%; in the assay on SF-539 CNS, 67.5%; in the assay with UACC-257 melanoma, 110%; in the assay with M14 melanoma, 87.6%.

As for `O=C(Cn1c(-c2ccccc2)nc2ccccc21)N=Nc1c(O)[nH]c2ccc(Cl)cc12`, the growth in the assay on DU-145 prostate is 6.32% (active); with K-562 leukemia it was 10.6%; with MALME-3M melanoma, 5.8% (active); in the assay on MDA-MB-231 breast, -42% (active); in the assay with RXF 393 renal, -63.8% (active); in the assay with SF-268 CNS, 7.18% (active). The growth with SF-295 CNS was -40% (active); with SF-539 CNS it was -46.6% (active); with UACC-257 melanoma, 36.5%; in the assay with M14 melanoma, 14.9%.

With `CCCSc1nnc(-c2sc3nc4ccccc4n3c2C)o1`, the growth in the assay with DU-145 prostate was 103%; in the assay on K-562 leukemia, 97.4%; in the assay with MALME-3M melanoma, 116%; with MDA-MB-231 breast it was 108%; in the assay with RXF 393 renal it was 87.3%; in the assay on SF-268 CNS it was 115%. Besides, the growth in the assay with SF-295 CNS was 105%; in the assay with SF-539 CNS it was 108%; in the assay on UACC-257 melanoma, 102%; with M14 melanoma it was 106%.

`COc1ccc(NC(=O)CSc2nnc(-c3ccc(-c4nc5ccc(Cl)cc5[nH]4)cc3)o2)cc1`: the growth is 8.29% (active) in the assay on DU-145 prostate; 13.3% with K-562 leukemia; 0.449% (active) in the assay with MALME-3M melanoma; -30.2% (active) with MDA-MB-231 breast; -37% (active) in the assay on RXF 393 renal; 45.4% in the assay with SF-268 CNS. Further, the growth is 43.8% in the assay on SF-295 CNS, -91.1% (active) in the assay on SF-539 CNS, 29% with UACC-257 melanoma and 13.5% in the assay on M14 melanoma.

With `COc1ccc(C(=O)c2c(N)c(C#N)cn2-c2ccc([N+](=O)[O-])cc2)cc1`, the growth with DU-145 prostate is 109%; in the assay on K-562 leukemia, 104%; in the assay with MALME-3M melanoma it was 102%; with MDA-MB-231 breast it was 99%; with RXF 393 renal, 94.2%; in the assay on SF-268 CNS, 99.6%. Besides, the growth in the assay with SF-295 CNS is 91.9%; with SF-539 CNS, 95.7%; in the assay on UACC-257 melanoma it was 111%; in the assay on M14 melanoma, 113%.

For the compound `O=C1c2cccc3c(N4CCN(c5ccccc5)CC4)ccc(c23)C(=O)N1c1cccc(-c2nn(-c3ccccc3)cc2-c2nc3ccccc3s2)c1`, the growth is 108% with DU-145 prostate; 91.1% in the assay on K-562 leukemia; 88.8% in the assay on MALME-3M melanoma; 95.1% in the assay on MDA-MB-231 breast; 106% in the assay with RXF 393 renal; 101% in the assay on SF-268 CNS. Besides, the growth in the assay with SF-295 CNS is 103%; in the assay with SF-539 CNS it was 95.1%; with UACC-257 melanoma, 113%; in the assay with M14 melanoma, 104%.

Take `CC(C)C[C@H](NC(=O)CNC(=O)C[C@H]1O[C@@H]2OC3(C)CC[C@H]4[C@H](C)CC[C@@H]([C@H]1C)[C@@]24O3)B(O)O`: the growth was 42% in the assay with DU-145 prostate; 8% (active) in the assay on K-562 leukemia; -71.9% (active) in the assay with MALME-3M melanoma; -80.9% (active) in the assay on MDA-MB-231 breast; -78.5% (active) in the assay with RXF 393 renal; -22.4% (active) with SF-268 CNS. Also, the growth in the assay with SF-295 CNS is -61.3% (active); in the assay on SF-539 CNS, -93.6% (active); in the assay on UACC-257 melanoma it was -52.1% (active); in the assay with M14 melanoma, -45.8% (active).

Turning to `CCCCNC(=S)Nc1ccc(OCc2nc3ccc(Cl)cc3[nH]2)cc1`, the growth in the assay with DU-145 prostate was 26.3%; in the assay on K-562 leukemia it was 11.1%; with MALME-3M melanoma, 41.2%; in the assay on MDA-MB-231 breast it was 10.5%; in the assay with RXF 393 renal, -1.67% (active); with SF-268 CNS it was 48.3%. Further, the growth with SF-295 CNS is 67.6%; in the assay on SF-539 CNS it was 28.4%; in the assay on UACC-257 melanoma, 56.9%; in the assay with M14 melanoma it was 39.1%.

On to `COC(=O)c1cc(C(=O)CBr)n2c1ccc1c3ccccc3ccc12`, for which the growth was 69.3% in the assay with DU-145 prostate; 43% in the assay with K-562 leukemia; 51.2% with MALME-3M melanoma; 69.8% in the assay with MDA-MB-231 breast; 67% in the assay on RXF 393 renal; 74.7% in the assay on SF-268 CNS. Moreover, the growth in the assay with SF-295 CNS is 37.2%; in the assay on SF-539 CNS, 43.6%; in the assay on UACC-257 melanoma, 82.6%; with M14 melanoma, 69.5%.

Regarding `Cc1cc(C(NC(=O)C2CC3(CC(Nc4cccc5c4C(=O)N(C4CCC(=O)NC4=O)C5=O)C3)C2)c2ccc3c(c2)OC(F)(F)O3)c(O)c2ncccc12` (stereo not given), the growth in the assay with DU-145 prostate is 17.2%; in the assay on K-562 leukemia, 10.8%; in the assay on MALME-3M melanoma, 9.46% (active); in the assay with MDA-MB-231 breast, 25.2%; with RXF 393 renal, 23%; in the assay on SF-268 CNS, 14.4%. In addition, the growth in the assay with SF-295 CNS is 8.11% (active); in the assay on SF-539 CNS, -24.9% (active); in the assay with UACC-257 melanoma, -11% (active); in the assay with M14 melanoma, -30.4% (active).

As to `Cc1ccc(C2CC(c3ccc(NC(=O)Nc4ccccc4)cc3)=NN2c2ccc(S(N)(=O)=O)cc2)cc1` (stereo not given), the growth with DU-145 prostate was -76.2% (active); with K-562 leukemia, 6.16% (active); in the assay with MALME-3M melanoma it was -96.5% (active); with MDA-MB-231 breast it was -90.8% (active); with RXF 393 renal it was -91.3% (active); with SF-268 CNS, -74.5% (active). Further, the growth was -71.2% (active) with SF-295 CNS, -99.3% (active) with SF-539 CNS, -71.6% (active) in the assay on UACC-257 melanoma and -73.2% (active) in the assay with M14 melanoma.

For the origin of these results see PubChem BioAssay (NCI).
